# Reference: the supplement of paper PMC12494721
# Where a name gives a salt, the structure may show the parent alone. Values without a mark were called inactive.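 How the source made its calls: for the amine columns active = adjusted P below 0.05 in both replicates with a change the same way and a mean fold change under 0.8 or over 1.25; inactive = the rest.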
# Tested on: Klebsiella aerogenes DSM 30053
# Assay: fold change of Cadaverine concentration vs plate DMSO controls (fold change (ratio)); higher = more amine produced, active = hit call of the paper (significant change in both replicates, either direction)
# Conditions: incubation time: 27 h, anaerobic, 37 °C
# Procedure, shortened: (§1)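 Extracts of whole anaerobic mGAM cultures were analysed for amines by LC–triple-quadrupole MS with dynamic MRM and external calibration curves, with drift corrected within batch. Four gut strains were grown at 37 °C for 27 h in 80 µL wells with compounds at 20 µM final, sweeteners at 50 µM final. Each value expresses fold change over plate DMSO controls. The average of 2 biological replicates is shown.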
row,SMILES,fold change of Cadaverine concentration
1,CC(C)[C@H]1CC[C@H](C(=O)N[C@H](Cc2ccccc2)C(=O)O)CC1 [Nateglinide] (20 µM),1
2,O=C1OC(c2ccc(O)cc2)(c2ccc(O)cc2)c2ccccc21 [Phenolphthalein] (20 µM),1.02
3,COc1cc2c(cc1OC)C(=O)C(CC1CCN(Cc3ccccc3)CC1)C2 (centres undefined) [Donepezil hydrochloride] (20 µM),1.21
4,CC1=C(CC(=O)O)c2cc(F)ccc2/C1=C\c1ccc([S+](C)[O-])cc1 (centres undefined) [Sulindac] (20 µM),1.02
5,Cc1cn([C@H]2C=C[C@@H](CO)O2)c(=O)[nH]c1=O [Stavudine] (20 µM),0.991
6,C[C@]12CCC(=O)C=C1CC[C@@H]1[C@@H]2C(=O)C[C@@]2(C)[C@H]1CC[C@]2(O)C(=O)CO [Cortisone] (20 µM),1.01
7,C/C(O)=C(\C#N)C(=O)Nc1ccc(C(F)(F)F)cc1 [Teriflunomide] (20 µM),0.998
8,C[N+](C)(C)CCCCCC[N+](C)(C)C [Hexamethonium dibromide dihydrate] (20 µM),1
9,COC(=O)CCc1ccc(OCC(O)CNC(C)C)cc1 (centres undefined) [Esmolol hydrochloride] (20 µM),1.02
10,O=C(O)Cc1ccccc1Oc1ccc(Cl)cc1Cl [Fenclofenac] (20 µM),1.01

# Tested on: Ruminococcus gnavus DSM 108212
# Assay: fold change of 2-Phenylethylamine concentration vs plate DMSO controls (fold change (ratio)); higher = more amine produced, active = hit call of the paper (significant change in both replicates, either direction)
# Conditions: incubation time: 27 h, anaerobic, 37 °C
# Procedure, shortened: as §1
row,SMILES,fold change of 2-Phenylethylamine concentration
1,CCc1nc(N)nc(N)c1-c1ccc(Cl)cc1 [Pyrimethamine] (20 µM),0.819
2,CC(=O)Oc1cccc2c1C(=O)c1c(OC(C)=O)cc(C(=O)O)cc1C2=O [Diacerein] (20 µM),0.916
3,CC(C)(CO)[C@@H](O)C(=O)NCCCO [(D)-Panthenol] (20 µM),0.999
4,"CCc1cc(Cl)c(OC)c(C(=O)NC[C@@H]2CCCN2CC)c1O [(S,-) Eticlopride hydrochloride] (20 µM)",0.939
5,O=C1c2cccc(O)c2C(=O)c2c(O)cccc21 [Danthron] (20 µM),0.965
6,CN(C)CCC(c1ccc(Br)cc1)c1ccccn1 (centres undefined) [Brompheniramine maleate] (20 µM),1.14
7,NC[C@H]1O[C@H](O[C@H]2[C@H](O[C@@H]3O[C@H](CO)[C@@H](O)[C@H]3O)[C@@H](O)[C@H](N)C[C@@H]2N)[C@H](N)[C@@H](O)[C@@H]1O [Ribostamycin sulfate salt] (20 µM),1.03
8,NS(=O)(=O)c1cc2c(cc1Cl)N=CNS2(=O)=O [Chlorothiazide] (20 µM),1.01
9,CCc1oc2ccccc2c1C(=O)c1cc(Br)c(O)c(Br)c1 [Benzbromarone] (20 µM),0.763 (active)
10,O=C1NCN(c2ccccc2)C12CCN(CCCC(c1ccc(F)cc1)c1ccc(F)cc1)CC2 [Fluspirilene] (20 µM),0.884
11,C[C@H](CCC(=O)O)[C@H]1CC[C@H]2[C@@H]3C(=O)C[C@@H]4CC(=O)CC[C@]4(C)[C@H]3CC(=O)[C@]12C [Dehydrocholic acid] (20 µM),0.859
12,CCn1cc(C(=O)O)c(=O)c2ccc(C)nc21 [Nalidixic acid sodium salt] (20 µM),1.07
13,COc1cc(C(=O)NS(=O)(=O)c2ccccc2C)ccc1Cc1cn(C)c2ccc(NC(=O)OC3CCCC3)cc12 [Zafirlukast] (20 µM),0.814
14,NCCc1ccc(O)c(O)c1 [Dopamine hydrochloride] (20 µM),1.05
15,Cc1c(-c2ccccc2)oc2c(C(=O)OCCN3CCCCC3)cccc2c1=O [Flavoxate hydrochloride] (20 µM),1.02
16,Oc1c(I)cc(Cl)c2cccnc12 [Clioquinol] (20 µM),0.809
17,CN(C)C(=N)NC(=N)N [Metformin hydrochloride] (20 µM),1.08
18,N=C(N=C(N)N)N1CCOCC1 [Moroxidine hydrochloride] (20 µM),1.34 (active)
19,CCOCC(O)COc1ccc(NC(=O)CC[S+](C)C)cc1 (centres undefined) [Suplatast Tosylate] (20 µM),0.909
20,CCN1CCN(c2cc3c(cc2F)c(=O)c(C(=O)O)cn3C2CC2)CC1 [Enrofloxacin] (20 µM),1.05

row,SMILES,fold change of 2-Phenylethylamine concentration
1,C=C1c2c(Cl)ccc(O)c2C(O)=C2C(=O)[C@]3(O)C(O)=C(C(N)=O)C(=O)[C@@H](N(C)C)[C@@H]3[C@@H](O)[C@H]12.O=C(O)c1cc(S(=O)(=O)O)ccc1O [Meclocycline sulfosalicylate] (20 µM),0.11 (active)
2,C#CCN(C)CCCOc1ccc(Cl)cc1Cl [Clorgyline hydrochloride] (20 µM),0.974
3,CC1(C)[C@H](C(=O)O)N2C(=O)C[C@H]2S1(=O)=O [Sulbactam] (20 µM),1.08
4,CC(C)(C)C(=O)C(Oc1ccc(Cl)cc1)n1ccnc1 (centres undefined) [Climbazole] (20 µM),1.03
5,CC1(C)O[C@@H]2[C@@H](CO[C@@]3(COS(N)(=O)=O)OC(C)(C)O[C@@H]23)O1 [Topiramate] (20 µM),0.951
6,CN1CCC(OC(c2ccccc2)c2ccccc2)CC1 [Diphenylpyraline hydrochloride] (20 µM),1.05
7,O=c1[nH]c(=O)n([C@H]2C[C@H](O)[C@@H](CO)O2)cc1/C=C/Br [Brivudine] (20 µM),1.08
8,COC(=O)C1=C(C)NC(C)=C(C(=O)OCC(C)C)C1c1ccccc1[N+](=O)[O-] (centres undefined) [Nisoldipine] (20 µM),0.898
9,CCOC(=O)C(C)(C)Oc1ccc(Cl)cc1 [Clofibrate] (20 µM),0.97
10,CC(C)[C@H]1CC[C@H](C(=O)N[C@H](Cc2ccccc2)C(=O)O)CC1 [Nateglinide] (20 µM),1.05
11,O=C1OC(c2ccc(O)cc2)(c2ccc(O)cc2)c2ccccc21 [Phenolphthalein] (20 µM),0.986
12,COc1cc2c(cc1OC)C(=O)C(CC1CCN(Cc3ccccc3)CC1)C2 (centres undefined) [Donepezil hydrochloride] (20 µM),1.08
13,CC1=C(CC(=O)O)c2cc(F)ccc2/C1=C\c1ccc([S+](C)[O-])cc1 (centres undefined) [Sulindac] (20 µM),1
14,Cc1cn([C@H]2C=C[C@@H](CO)O2)c(=O)[nH]c1=O [Stavudine] (20 µM),1.02
15,C[C@]12CCC(=O)C=C1CC[C@@H]1[C@@H]2C(=O)C[C@@]2(C)[C@H]1CC[C@]2(O)C(=O)CO [Cortisone] (20 µM),1.03
16,C/C(O)=C(\C#N)C(=O)Nc1ccc(C(F)(F)F)cc1 [Teriflunomide] (20 µM),1.04
17,C[N+](C)(C)CCCCCC[N+](C)(C)C [Hexamethonium dibromide dihydrate] (20 µM),1.01
18,COC(=O)CCc1ccc(OCC(O)CNC(C)C)cc1 (centres undefined) [Esmolol hydrochloride] (20 µM),1.07
19,O=C(O)Cc1ccccc1Oc1ccc(Cl)cc1Cl [Fenclofenac] (20 µM),1.07
